Data published in PubChem BioAssay AID1209 (Sanford-Burnham Center for Chemical Genomics, 2008).
Among all 190,000 compounds or so, about 810 (0.43%) were called active. The list comes from a sample in which actives are over-represented; it also holds similar structures and randomly drawn compounds. Unmarked numbers belong to inactive results. Rule as the data show it: active = inhibition above about 50%; inactive = the rest.

Molecular target: Mannose-6-phosphate isomerase (Homo sapiens) (UniProt P34949)
Assay: inhibitors of human PMI, primary screen, biochemical, fluorescence intensity, coupled assay (AID 1209);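 also: plate controls were DMSO vehicle for no effect and wells lacking substrate for full effect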
Conditions: purified PMI enzyme, at 20 µM, active compounds read high

Sequence of Mannose-6-phosphate isomerase (Homo sapiens) (P34949 whole entry, looked up): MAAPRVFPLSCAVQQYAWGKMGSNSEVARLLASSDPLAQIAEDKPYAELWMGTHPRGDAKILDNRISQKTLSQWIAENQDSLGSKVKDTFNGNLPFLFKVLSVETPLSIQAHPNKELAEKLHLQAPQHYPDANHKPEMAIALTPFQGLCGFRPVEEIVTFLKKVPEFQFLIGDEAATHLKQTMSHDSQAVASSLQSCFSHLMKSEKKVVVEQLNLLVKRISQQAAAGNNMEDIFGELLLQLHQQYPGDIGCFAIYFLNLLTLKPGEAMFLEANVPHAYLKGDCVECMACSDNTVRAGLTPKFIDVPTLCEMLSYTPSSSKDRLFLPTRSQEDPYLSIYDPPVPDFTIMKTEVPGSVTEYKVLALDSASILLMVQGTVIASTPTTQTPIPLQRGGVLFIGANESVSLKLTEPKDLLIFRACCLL

SMILES	inhibition
CCOC(=O)c1c(NC(=S)Nc2cc([N+](=O)[O-])ccc2OC)sc2c1CCCCC2	28.1%
CC1CCCC2(C1)NC(=S)c1c(sc3c1CCCC3)N2 (stereo not drawn)	74.4% (active)
CCOC(=O)Cc1cnc(N)s1	2.1%
N#Cc1ccc(N=c2ssnc2Cl)cc1	81.2% (active)
O=[N+]([O-])c1cc(CN2CCCC2)c2cccnc2c1O	5%
COC(=O)c1c(NC(=O)c2cccnc2)sc(C)c1C	-4.9%
Brc1c(NC2=NCCN2)ccc2nccnc12	54.4% (active)
COC(=O)Cc1cn(-c2ncc(C(F)(F)F)cc2Cl)c2ccccc12	1.6%
N#Cc1nc(COc2ccccc2)oc1NCCCn1ccnc1	0.3%
Oc1c(C=Nc2cccc3nsnc23)ccc2ccccc12	70.7% (active)
CC(=O)Nc1nc(NC(=O)/C=C/c2ccccc2)n(-c2ccccc2)n1	-31.3%
O=C(NCc1ccco1)c1cnn2c1NC(c1ccc(Br)cc1)CC2C(F)(F)F (stereo not drawn)	27%
CCS(=O)(=O)CCSc1nc2c(cc1C#N)CCCC2	5.3%
Cc1nc2ccc(NC(=S)NCCCO)cc2nc1C	-27.3%
COC(=O)c1c(-c2ccco2)csc1NC(=O)C1CC=CCC1C(=O)O (stereo not drawn)	51.4% (active)
O=C(NC1CCCCC1)C(=S)N1CCOCC1	10.9%
Cc1ccc(-c2nnc(N3CCN(c4ccccn4)CC3)c3ccccc23)cc1	10.5%
CCCCCCC1CC(=O)NC(=S)N1 (stereo not drawn)	4.8%
CSC1=C(C#N)C(c2ccc3c(c2)OCO3)C2=C(CCCC2=O)N1 (stereo not drawn)	-3%
CC1CC1C(=O)Nc1cc(S(=O)(=O)N2CCOCC2)ccc1N1CCCC1 (stereo not drawn)	-3.9%
O=[N+]([O-])c1cc(-c2cnc3ccccc3n2)ccc1Oc1ccc(Cl)cc1	5.9%
CCN(c1ccccc1)S(=O)(=O)c1ccc(OC)c(NC(=O)CNC)c1	7.5%
Cc1nc2ccccc2c(C)c1C(=O)c1ccccc1	-1.1%
C(=N/n1c2ccccc2c2ccccc21)/c1ccco1	18.5%
COc1ccc2ccccc2c1/C=N/NC(=O)c1sc(N)c(C#N)c1C	12.9%
COc1ccccc1NS(=O)(=O)c1cccc(NC(=O)c2ccc3ccccc3n2)c1	17.4%

SMILES	inhibition
Cc1ccc(SCC(=O)NC(=O)NCc2ccco2)cc1C	-3.3%
COc1cccc(N2CCN(Cc3ccsc3)CC2)c1	-5.2%
Cc1cccc(NC(=O)C2CCN(S(=O)(=O)c3c(C)nn(C)c3C)CC2)n1	8.4%
Cc1onc(-c2ccccc2)c1C(=O)Nc1nnc(COc2ccc(Cl)cc2)s1	76.2% (active)
O=C(O)c1cc(S(=O)(=O)N2CCOCC2)ccc1N1CCOCC1	-1%
CCOc1cccc(CNc2ccc(O)cc2)c1OCc1ccc(Cl)cc1Cl	40.3%
Cc1ccc(OC(=O)c2cccc(C(=O)Oc3ccc(C)cn3)n2)nc1	51.5% (active)
COc1ccc2sc(C)[n+](C)c2c1	84.3% (active)
O=C(c1ccco1)N1CCn2c1nc1ccccc12	-7.1%
O=c1[nH]c2ccccc2c(O)c1O	71.8% (active)
Nc1cc2nsnc2cc1Br	61% (active)
CCOC(=O)c1sc(NC(=O)CSc2nnc(Cc3ccccc3)o2)c(C#N)c1C	72.4% (active)
Cc1cc(C(=O)O)c(S(C)(=O)=O)s1	-0.9%
NS(=O)(=O)c1ccc(NC(=S)NCc2ccco2)cc1	55.4% (active)
Cc1cc(C)c(C#N)c(Cl)n1	21%
Oc1c(C(Nc2ccccn2)c2ccccn2)ccc2cccnc12 (stereo not drawn)	6.9%
CCc1ccc(C(=O)CSc2ncn[nH]2)cc1	42.1%
COc1ccc(OC)c(-c2nnc(NC(=O)C(C)Sc3nncn3C)s2)c1 (stereo not drawn)	97.9% (active)
Cn1c(=O)oc2cc(S(=O)(=O)N3CCC(C(=O)NCc4ccc(F)cc4)CC3)ccc21	4.5%
Oc1ccc(/C=N/N(Cc2ccccc2)c2ccccc2)c(O)c1O	76.6% (active)
CC(=O)Nc1ccc(S(=O)(=O)N2CC3(C)CC2CC(C)(C)C3)cc1 (stereo not drawn)	12.4%
Cc1nnc(NC(=O)c2ccc3ccccc3n2)s1	-23.8%
COc1ccc(C(=O)c2cnc(/N=C/N(C)C)s2)cc1	14.2%
CCOC(=O)c1c(Cc2ccccc2)c[nH]c1C	-17.6%
CC(C)(C)NC(=O)CN(Cc1cccs1)C(=O)CNS(=O)(=O)c1ccccc1	-0.6%
O=[N+]([O-])c1ccc(Cc2ccncc2)cc1	1.8%

SMILES	inhibition
CCCSc1nnc2nc(C)cc(C)n12	-2.6%
O=C(c1ccccc1)c1coc2c1C(=O)c1ccccc1C2=O	-42.6%
CN(Cc1cccnc1)C(=O)CNC(=O)c1ccc(Cl)cc1Cl	-2.4%
Cc1ccc2nc(N(CCCN(C)C)C(=O)COc3ccc(Cl)cc3)sc2c1	-9.9%
O=C1OC(Nc2ccc3ncccc3c2)c2ccccc21 (stereo not drawn)	62.7% (active)
Oc1oc(C=Nc2ccc(F)cc2F)c2ccccc12	-80.8%
COc1ccc(CNc2nc(-c3cccnc3)nn2C(=O)C(C)C)cc1	1.5%
CC1CN(S(=O)(=O)c2cccs2)CC(C)O1 (stereo not drawn)	-2.4%
CC(C(=O)Nc1ccccc1C(=O)O)n1c(C(F)(F)F)nc2ccccc21 (stereo not drawn)	1.2%
CC(Nc1ccc2c(c1)OCCO2)C(=O)N1CCc2ccccc21 (stereo not drawn)	6.4%
C=CCNc1nc2c(c(=O)[nH]c(=O)n2C)n1CCCCC	2.9%
NC1=Nc2cccc3cccc1c23	12.8%
O=C(/C(=N/N=C/c1ccc(O)c(O)c1)c1ccccc1)c1ccccc1	30.7%
O=C(CNS(=O)(=O)c1cccs1)Nc1ccc2c(c1)OCCO2	9.1%
CC(C)(C)C(=O)CSc1nnc(Nc2ccccc2)s1	39.6%
COc1ccc(N2CCC(CNC(=S)Nc3cccc(OC)c3)C2)cc1 (stereo not drawn)	29.7%
CCOc1ccccc1C(=O)Nc1cc(Cl)ccc1O	14.5%
O=c1cc(-c2ccccc2)[nH]c2ccccc12	-3.1%
CCc1c(C)sc(NC(=O)CSc2nc3c(c(C(F)(F)F)n2)CCc2ccccc2-3)c1C#N	0.3%
O=[N+]([O-])c1cc2c(c(CSc3nnnn3-c3ccc(O)cc3)c1)OCOC2	26.2%
O=C(NC(NC(=O)c1ccccc1)c1ccccc1)c1ccccc1	-8.6%
O=C1c2ccccc2C(=O)N1Cc1nc2ccccc2o1	-0.5%
O=C(CSc1nc2[nH]ncc2c(=O)n1-c1ccccc1)NCc1cccs1	-10.6%
O=C(O)c1ccc(NC2=C/C(=N/S(=O)(=O)c3ccccc3)c3ccccc3C2=O)cc1	-68.7%
O=C(NCC1CC1)c1ccc(Nc2nc3ccc(Br)cc3[nH]2)cc1	84% (active)
O=C(CSCc1ccc(Br)cc1)N=Nc1c(O)[nH]c2ccccc12	4.5%

SMILES	inhibition
c1ccc(Cc2nnc3n2N=C(c2ccccc2)CS3)cc1	13.3%
O=C(Cc1ccc(Cl)cc1Cl)Nc1cccc(S(=O)(=O)Nc2ccccc2F)c1	59% (active)
Oc1cccc(/C=N/N(Cc2ccccc2)c2ccccc2)c1	10%
O=C(COC(=O)c1cccc(Cl)c1)Nc1cc(Cl)ccc1Oc1ccccc1	18.8%
COc1ccc(Br)cc1C1CC(=O)N2CN(Cc3ccccc3)CSC2=C1C#N (stereo not drawn)	34.2%
COc1cc(-c2nnc(SCc3cc(=O)oc4cc(C)ccc34)o2)cc(OC)c1OC	12.5%
Cc1cc(-c2ccco2)n(CC(=O)NCc2ccco2)n1	-9.3%
O=C1CSC(=Nc2ccccc2)N1Cc1ccccc1	6.4%
CC(=O)Nc1ccc(S(=O)(=O)NNC(=O)COc2ccc(C)cc2)cc1	0.9%
CCc1ccc2c(c1)CCCN2C(=O)c1ccccc1C(=O)O	0.4%
Oc1c(Br)cc(C2N=C(c3ccccc3Cl)NO2)cc1Br (stereo not drawn)	0.3%
CCOC(=O)C1CCN(C(=O)c2c(-c3c(Cl)cccc3Cl)noc2C)CC1	9.4%
O=C(Nc1ccc(S(=O)(=O)Nc2nccs2)cc1)c1cc(-c2ccccn2)nc2ccccc12	-1.4%
CN1CCN(NC(=S)Nc2ccc(OC(F)F)cc2)CC1	-15.1%
C=C(C)CNC(=S)Nc1cccc2cnccc12	14.2%
COc1cc2nc(NC(=O)c3ccc(Cl)cc3)[nH]c(=O)c2cc1OC	25.5%
Cc1cc(C(=O)N2CCCC(C(=O)c3cccc4ccccc34)C2)nc(C)n1 (stereo not drawn)	6.1%
COc1ccccc1NS(=O)(=O)c1cc(NC(=O)C2CCCC2)ccc1N1CCOCC1	55.7% (active)
O=C(COC(=O)C(Cc1ccccc1)NC(=O)c1ccc(Cl)cc1)c1ccc(Cl)cc1 (stereo not drawn)	111% (active)
N#CCc1c(C#N)c(N)nc(N2CCCC(O)C2)c1C#N (stereo not drawn)	10%
CN(C)/C=C1\Oc2ccc3ccccc3c2C1=O	86.5% (active)
O=C(CSCC(=O)N1CCOCC1)Nc1ccccc1	-11.1%
COC(=O)c1ccc2nc(C)c(C)nc2c1	-5.7%
COc1ccc([C@H](C)NC[C@H](O)c2ccc(O)c(NC=O)c2)cc1	0.1%
CCOC(=O)C1=C(Cc2ccc(OC)cc2)C(=O)c2ccccc2C1=O	22.9%
